Laboratory results published in PubChem BioAssay (NCATS).
Inconclusive results are not listed. The source made the active and inactive calls. Calls follow the shape of the dose curve; as a rule, active = well fitted cell-killing curve with a large enough effect; inconclusive = small, poorly fitted or top-dose-only effect, or effect the other way; inactive = flat fitted curve, though single readings scatter.

The compounds below were run on PA-1 (assay: Primary qHTS to identify gynecologic anti-cancer compounds using libraries of approved drugs and bioactive compounds (AID 1345084; also: nearly all actives have a fitted effect of over 55% in size)). Settings: Gynecologic cancer cell panel viability, ATPlite luminescence, 48 h; series mostly up to 57.5 µM; activity change, negative = cytotoxicity: at the top concentration.
How it was run: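 ATP-based viability (ATPlite), 1,000 cells/well, 16 h pre-incubation, 48 h compound at 37 C, 5% CO2, 15 min RT before read.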
% is scaled to controls: 0 for no effect and ±100 for the full control effect.

Compound | activity change, negative = cytotoxicity
O=C(CCCCC(=O)Nc1c(I)cc(I)c(C(=O)O)c1I)Nc1c(I)cc(I)c(C(=O)O)c1I | 0.396% (inactive)
OC[C@]1(O)OC[C@@H](O)[C@H](O)[C@@H]1O | 21.5% (inactive)
CN1CCC(=C2c3ccccc3CCc3cccnc32)CC1 | -42.9% (inactive)
CN1Cc2cc(C(=O)N3CCC(C4CCNCC4)CC3)ccc2NC(CC(=O)O)C1=O (stereo not given) | 8.46% (inactive)
Nc1c(I)cc(I)c(C(=O)N(CCC(=O)O)c2ccccc2)c1I | 4.05% (inactive)
Cc1ccccc1N1CCN(CCc2nnc3n2CCCC3)CC1 | -4.61% (inactive)
O=C(NO)c1ccccc1 | -8.29% [at 116 µM] (inactive)
Cc1ccc2ccc(Cl)cc2n1 | 18.3% (inactive)
Cc1ncc(CO)c(CO)c1O | -0.285% (inactive)
O=C1CC2(CCCC2)CC(=O)N1CCNCC1COc2ccccc2O1 (stereo not given) | -15.3% (inactive)
CC(=O)OCC[N+](C)(C)C | -1.22% (inactive)
Oc1ccccc1 | 16.8% (inactive)
c1ccc(C(O[C@H]2CCCN(CCc3ccc4c(c3)OCO4)C2)c2ccccc2)cc1 | -2.45% (inactive)
CCCCC(=O)OCC(=O)[C@H]1[C@H](C)C[C@H]2[C@@H]3C[C@H](F)C4=CC(=O)C=C[C@]4(C)[C@@]3(F)[C@@H](O)C[C@@]21C | 0.449% (inactive)
O=C(OCC(O)CO)c1ccccc1Nc1ccnc2c(C(F)(F)F)cccc12 (stereo not given) | -1.83% (inactive)
CN1C(CSCC(F)(F)F)Nc2cc(Cl)c(S(N)(=O)=O)cc2S1(=O)=O (stereo not given) | -4.14% (inactive)
COc1cc(C=O)ccc1O | -1.35% (inactive)
O=C(O)/C=C(\CC(=O)O)C(=O)O | 0% (inactive)
O=C(CCCCCCCCC#CI)Oc1ccccc1 | 5.83% (inactive)
NC(=O)COCCN1CCN(C(c2ccccc2)c2ccc(Cl)cc2)CC1 (stereo not given) | -1.99% (inactive)
